Structures are written as SMILES. Inconclusive results are not listed. A call without a number means that no potency is given here. The source made the active and inactive calls. The call rests on the fitted dose curve; in most records, active means well fitted inhibition curve with a large enough effect; inconclusive means small, poorly fitted or top-dose-only effect; inactive means flat fitted curve, though single readings scatter.

For the assay, the system named is Zika virus NS2B-NS3 protease. As to the kind of experiment: Primary screen GU AMC qHTS for Zika virus inhibitors (AID 1347154). Further: nearly all actives have a fitted effect of over 70% in size. To be noted: Zika NS2B-NS3 unlinked protease, AMC fluorogenic substrate; series mostly up to 54.1 µM. In outline:
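Unlinked Zika NS2B hydrophilic domain/NS3 protease domain noncovalent complex (25 nM final) in 10 mM Tris-HCl pH 8.0, 0.01% Tween 20, with AMC peptide substrate. Fluorescence (ex 340, em 450 nm) change over 15 min, room temperature; percent inhibition fitted to 4-parameter Hill equation.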
(qHTS replaces the single test concentration by a dilution series.)
In the case of `NC[C@H]1O[C@H](O[C@H]2[C@@H](O)[C@@H](O[C@H]3O[C@H](CO)[C@@H](O)[C@H](N)[C@@H]3O)[C@H](N)C[C@@H]2N)[C@H](N)C[C@H]1O`, the Potency entry is “inactive”.
The same measure for `CN(C)c1ccc2cc(C(=O)N[C@@H](CCCN=C(N)CCl)C(=O)NCc3ccccc3)ccc2c1`: “inactive”; for `OCC(O)C(O)C(O)CO` (stereo unspecified): “inactive”.
The result for `C[C@]12CCC(=O)C=C1[C@@H]1CC1[C@H]1[C@H]3[C@@H]4C[C@H]4[C@@]4(CCC(=O)O4)[C@@]3(C)CC[C@H]12` (stereo partly specified) reads “inactive”; that for `O=C(O)C(=O)Nc1cccc(C2=NN=N[N]2)c1`, “inactive”.
The result for `CC(=O)NC(CS)C(=O)O` (stereo unspecified) reads “inactive”; that for `O=c1[nH]c(=O)n([C@H]2C[C@@H](O)[C@@H](CO)O2)cc1C=CBr`, “inactive”; that for `CC(C)c1cnn2c(NCc3ccccc3)cc(NCCCCCCN)nc12`, “inactive”.
For the compound `CCOC(=O)C=C[C@H](C[C@@H]1CCNC1=O)NC(=O)[C@@H](CC(=O)[C@@H](NC(=O)c1cc(C)on1)C(C)C)Cc1ccc(F)cc1`, the Potency result was “inactive”.
The result for `CCCNC(=O)[C@H]1O[C@H]1C(=O)N[C@H](C(=O)N1CCC[C@@H]1C(=O)OC)C(C)CC` (stereo partly specified) reads “inactive”; that for `C[C@@H]1CC[C@@]2(OC1)OC1CC3C4CC=C5CC(O)CCC5(C)C4CCC3(C)C1[C@@H]2C` (stereo partly specified), “inactive”.
Consider `c1cc(CN2CCCNCCNCCCNCC2)ccc1CN1CCCNCCNCCCNCC1`, for which the Potency entry is “inactive”.
The result for `O=C(C[C@@H]1CC=CCCC(=O)O[C@H](c2ccccc2)CNC1=O)NCc1ccc(Cl)cc1` reads “inactive”; that for `C=C[C@@H]1CN2CCC1C[C@H]2[C@H](O)c1ccnc2ccc(OC)cc12` (stereo partly specified), “inactive”.
The same measure for `C[C@H]1O[C@H](O[C@H]2[C@H](O)[C@@H](O)[C@@H](O[C@H]3[C@H](O)[C@@H](O)C(O)O[C@H]3CO)O[C@H]2CO)[C@H](O)[C@@H](O)[C@H]1N[C@H]1C=C(CO)[C@@H](O)[C@H](O)[C@@H]1O` (stereo partly specified): “inactive”.
The same measure for `CC[C@H]1OC(=O)[C@H](C)[C@@H](O[C@H]2C[C@@](C)(OC)[C@@H](O)[C@H](C)O2)[C@H](C)[C@@H](O[C@@H]2O[C@@H](C)C[C@H](N(C)C)[C@@H]2O)[C@](C)(O)C[C@@H](C)C(=O)[C@H](C)[C@@H](O)[C@]1(C)O`: “inactive”.
`N#CC(=C(N)Sc1ccc(N)cc1)c1ccccc1C(F)(F)F`: the Potency result was “inactive”.
With `CN(C)CCN1C(=O)c2cccc3cc(N)cc(c23)C1=O`, the Potency result is “inactive”.
In the case of `C=C1C(=O)O[C@H]2[C@@H]1CCC(C)=CCC[C@@]1(C)O[C@@H]21`, the Potency result is “inactive”.
The same measure for `c1ccc(CNc2nc(NCc3ccccc3)c3ccccc3n2)cc1`: “inactive”; for `C#C[C@]1(O)CC[C@@H]2[C@@H]3CCc4cc(O)ccc4[C@H]3CC[C@@]21C`: “inactive”.
For `O=C(c1ccc(F)cc1)N1CCC[C@H](c2nc(-c3ccc(F)cc3)no2)C1`, the Potency entry was “inactive”.
As for `COc1ccc2cc([S+]([O-])Cc3ncc(C)c(OC)c3C)nc2c1`, the Potency result is “inactive”.
Consider `CN(N=O)C(=O)N[C@H]1C(O)OC(CO)[C@@H](O)[C@H]1O` (stereo partly specified), for which the Potency result was “inactive”.
The same measure for `CC(C)OC(=O)[C@H](C)N[P@](=O)(OC[C@H]1O[C@@H](n2ccc(=O)[nH]c2=O)[C@](C)(F)[C@H]1O)Oc1ccccc1`: “inactive”; for `NC(=O)c1cccc(-c2cccc(OC(=O)NC3CCCCC3)c2)c1`: “inactive”.
The same measure for `CCN1CCN(C(=O)N[C@H](C(=O)N[C@@H]2C(=O)N3C(C(=O)O)=C(CSc4nnnn4C)CS[C@@H]23)c2ccc(O)cc2)C(=O)C1=O`: “inactive”.
The result for `CCOC(=O)N1CCN([N+]([O-])=NOc2ccc([N+](=O)[O-])cc2[N+](=O)[O-])CC1` reads “inactive”; that for `OC[C@H]1OC(O)C[C@@H](O)[C@H]1O` (stereo partly specified), “inactive”; that for `NC(=O)c1ncn([C@@H]2O[C@H](CO)[C@@H](O)[C@@H]2O)c1O`, “inactive”.
With `C=CC[C@@H]1C=C(C)C[C@H](C)C[C@H](OC)[C@H]2O[C@@](O)(C(=O)C(=O)N3CCCC[C@H]3C(=O)O[C@H](C(C)=C[C@@H]3CC[C@H](O)[C@H](OC)C3)[C@@H](C)[C@@H](O)CC1=O)[C@@H](C)C[C@@H]2OC`, the Potency result was “inactive”.
The same measure for `Cc1noc(-c2ccc(CSCCC(=O)O)cc2)c1NC(=O)OC(C)c1ccccc1Cl` (stereo unspecified): “inactive”.
As for `CCCCCCCCCCCCCCCC(=O)OC[C@@H](NC(=O)C(Cl)Cl)[C@H](O)c1ccc([N+](=O)[O-])cc1`, the Potency result was “inactive”.
The result for `Cc1ccc(O)c(C(CCN(C(C)C)C(C)C)c2ccccc2)c1` (stereo unspecified) reads “inactive”; that for `COC(=O)[C@@H]1CC2=CC(=O)CC[C@]2(C)[C@@]23O[C@@H]2C[C@@]2(C)[C@H](CC[C@@]24CCC(=O)O4)[C@@H]13`, “inactive”.
The result for `COc1ccc([C@@H]2CNC(=O)C2)cc1OC1CCCC1` reads “inactive”.

For the origin of these results see PubChem BioAssay (NCATS).
